PubChem BioAssay
“And” between values parts separate entries of the source, which are not always exact repeats. Equal values may be shown once. Results filed as inconclusive are left out. The source made the active and inactive calls.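 Rule for the calls, unless noted: active = thallium flux through the channel raised or lowered by more than 3 SD from vehicle-only wells, actives on both sides; inactive = the rest.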

Tests used:
[1] = liver-stage malaria parasite growth inhibition, primary screen, cell-based, HepG2, luciferase luminescence, HepG2 viability (AID 624349; in the data active = parasite load remaining mostly below about 12%, no sharp cut-off; inactive = mostly above about 10%;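 note: 100% = mean of DMSO negative control wells on the same plate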); conditions: P. berghei liver stage in HepG2, luciferase luminescence, concentration not given here; parasite load remaining: stronger effect = lower value; viability: measured here: HepG2 viability without parasites
[2] = reducers of polyQ inclusions in PC12 cells, cell-based, NGF-treated PC12, GFPQ80 (AID 1614); conditions: PC12 NGF-treated GFP-polyQ80 inclusion reduction;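 note: lower means fewer inclusions and 0 means no inclusions at all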
[3] = growth inhibition of DIPG glioma cells, dose response, cell-based, JHH-DIPG-1, MIPE4.0, CellTiter-Glo, qHTS (AID 1347062; cut-off not given, nearly all actives have AC50 up to about 27 µM); conditions: JHH-DIPG-1 viability, CellTiter-Glo ATP luminescence
[4] = growth inhibition of DIPG glioma cells, dose response, cell-based, SU-DIPG-IV, MIPE4.0, CellTiter-Glo, qHTS (AID 1347063; cut-off not given, nearly all actives have AC50 up to about 30 µM;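 note: compound exposure lasted 48 hours before the viability readout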); conditions: SU-DIPG-IV viability, CellTiter-Glo ATP luminescence
F380Y = assay: modulators of BK channel variants, profiling panel, selectivity assay, cell-based, U2OS BacMam, thallium flux, beta subunits (AID 1259406); conditions: at 30 µM;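 note: initial slope of Thallos dye fluorescence rise after thallium is added; log ratio against the mean of 0.3% DMSO vehicle wells on the same plate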
F380Y/beta1 = assay: as above; conditions: at 30 µM
F380Y/beta2Delta = assay: as above; conditions: at 30 µM
F380Y/beta4 = assay: as above; conditions: at 30 µM
[5] = biological target: Calcium-activated potassium channel subunit alpha-1 (Homo sapiens) + Leucine-rich repeat-containing protein 26 (Homo sapiens) (UniProt Q12791+Q2I0M4); assay: as above; conditions: F380Y/Slo1WT/gamma1, at 30 µM
Chain of Calcium-activated potassium channel subunit alpha-1 (Homo sapiens) + Leucine-rich repeat-containing protein 26 (Homo sapiens) (Q2I0M4 whole entry, looked up, one chain of several): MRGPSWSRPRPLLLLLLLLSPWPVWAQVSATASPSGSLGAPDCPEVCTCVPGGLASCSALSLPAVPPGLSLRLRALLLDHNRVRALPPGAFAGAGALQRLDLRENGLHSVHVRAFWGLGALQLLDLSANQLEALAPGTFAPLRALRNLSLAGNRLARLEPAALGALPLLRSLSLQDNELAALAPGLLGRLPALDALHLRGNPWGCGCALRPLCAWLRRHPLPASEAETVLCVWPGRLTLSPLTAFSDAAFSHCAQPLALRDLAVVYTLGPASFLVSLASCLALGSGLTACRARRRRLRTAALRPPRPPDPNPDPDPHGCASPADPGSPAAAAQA

R275C = assay: as above; conditions: at 30 µM
R275C/beta1 = assay: as above; conditions: at 30 µM
R275C/beta2Delta = assay: as above; conditions: at 30 µM
R275C/beta4 = assay: as above; conditions: at 30 µM
R275C/Slo1WT/beta2 = assay: as above; conditions: at 30 µM
[6] = biological target: ATP-dependent translocase ABCB1 (Homo sapiens) (UniProt P08183); assay: MDR1 (ABCB1) efflux transporter inhibition, cell-based (AID 377; in the data active = fluorescence slope change above about 50%); conditions: MDR1-expressing cells, fluorescent substrate accumulation slope; stronger effect = higher value; concentration not given here
Chain of ATP-dependent translocase ABCB1 (Homo sapiens) (P08183 whole entry, looked up): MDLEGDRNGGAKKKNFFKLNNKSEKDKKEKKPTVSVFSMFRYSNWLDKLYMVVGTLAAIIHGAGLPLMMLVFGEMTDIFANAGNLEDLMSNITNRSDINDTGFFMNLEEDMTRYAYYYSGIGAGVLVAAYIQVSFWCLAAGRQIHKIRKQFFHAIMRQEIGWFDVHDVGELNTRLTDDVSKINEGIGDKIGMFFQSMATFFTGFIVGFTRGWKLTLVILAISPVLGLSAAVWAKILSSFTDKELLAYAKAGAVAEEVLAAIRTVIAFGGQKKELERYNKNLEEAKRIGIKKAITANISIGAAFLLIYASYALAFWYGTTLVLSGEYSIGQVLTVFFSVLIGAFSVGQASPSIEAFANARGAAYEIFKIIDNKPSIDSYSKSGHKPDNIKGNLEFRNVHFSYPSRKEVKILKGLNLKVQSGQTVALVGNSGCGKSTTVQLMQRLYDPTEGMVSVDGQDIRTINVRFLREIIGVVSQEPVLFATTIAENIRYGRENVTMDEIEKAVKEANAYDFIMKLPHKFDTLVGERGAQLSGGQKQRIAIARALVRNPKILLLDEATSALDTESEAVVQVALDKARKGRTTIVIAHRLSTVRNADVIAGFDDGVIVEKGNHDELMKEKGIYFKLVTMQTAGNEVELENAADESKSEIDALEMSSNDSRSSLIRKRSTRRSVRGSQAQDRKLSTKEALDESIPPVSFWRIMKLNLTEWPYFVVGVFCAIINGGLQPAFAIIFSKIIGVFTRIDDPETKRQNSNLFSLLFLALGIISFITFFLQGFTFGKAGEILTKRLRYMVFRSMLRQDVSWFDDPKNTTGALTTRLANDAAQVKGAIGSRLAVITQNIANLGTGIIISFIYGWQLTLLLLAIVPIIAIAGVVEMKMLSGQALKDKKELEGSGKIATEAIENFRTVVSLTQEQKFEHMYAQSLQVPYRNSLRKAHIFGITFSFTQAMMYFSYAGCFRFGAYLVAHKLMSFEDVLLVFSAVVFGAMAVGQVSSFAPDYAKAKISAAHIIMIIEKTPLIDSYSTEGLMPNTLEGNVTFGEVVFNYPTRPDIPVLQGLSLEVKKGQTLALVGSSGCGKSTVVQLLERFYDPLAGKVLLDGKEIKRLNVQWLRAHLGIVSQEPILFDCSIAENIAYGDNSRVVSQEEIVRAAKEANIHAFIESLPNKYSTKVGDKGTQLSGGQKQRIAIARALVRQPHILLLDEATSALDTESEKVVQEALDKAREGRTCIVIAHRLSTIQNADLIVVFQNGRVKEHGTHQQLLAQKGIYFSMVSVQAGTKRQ

[7] = Cy5 fluorescence interference with SSB-bound oligo, artefact control for HCV NS3 helicase inhibitor project, biochemical, NIH Clinical Collection, E. coli SSB (AID 743268; call rule not given here)
[8] = SU-DIPG-VI glioma cell viability, MIPE4.0 library, CellTiter-Glo luminescence, qHTS (AID 1347066; cut-off not given, nearly all actives have AC50 up to about 30 µM;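 note: cells exposed to compound for 48 hours before readout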); conditions: CellTiter-Glo ATP luminescence
[9] = LFS_MB_1R medulloblastoma cell growth inhibition, synergistic combos for chromothripsis tumors, cisplatin or BGB combos (AID 1671452; in the data active = inhibition above about 80%;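 note: cells exposed for 96 hours before readout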); conditions: LFS_MB_1R medulloblastoma cells, stronger effect = higher value
[10] = CRL2098 osteosarcoma cell growth inhibition, synergistic combos for chromothripsis tumors, BGB or cisplatin IC20 combos (AID 1671454; in the data active = inhibition above about 80%;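 note: cells exposed for 96 h before readout; 0% = vehicle DMSO and 100% = killing by high DMSO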); conditions: CRL2098 osteosarcoma cells, drug combinations, stronger effect = higher value
[11] = HD-MB03 medulloblastoma cell growth inhibition, synergistic combos for chromothripsis tumors, BGB or cisplatin IC20 combos (AID 1671455; in the data active = inhibition above about 83%;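 note: 0% = vehicle DMSO and 100% = high DMSO as cytotoxic control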); conditions: HD-MB03 medulloblastoma cells, stronger effect = higher value

COc1ccc2c(c1)C(=O)N(CCc1ccc(S(=O)(=O)NC(=O)NC3CCCCC3)cc1)C(=O)C2(C)C
inactive: parasite load remaining [1] 128%
79.4%: viability [1]

CC(C)OC(=O)C(C)(C)Oc1ccc(C(=O)c2ccc(Cl)cc2)cc1
inactive: outcome [3] | outcome [4] | log fold change Tl+ flux (F380Y) -0.0417 | log fold change Tl+ flux (F380Y/beta1) -0.0557 | log fold change Tl+ flux (F380Y/beta2Delta) -0.0352 | log fold change Tl+ flux (F380Y/beta4) 0.00294 | log fold change Tl+ flux [5] -0.00437 | log fold change Tl+ flux (R275C) -0.0206 | log fold change Tl+ flux (R275C/beta1) -0.021 | log fold change Tl+ flux (R275C/beta2Delta) 0.00724 | log fold change Tl+ flux (R275C/beta4) 0.00518 | log fold change Tl+ flux (R275C/Slo1WT/beta2) 0.0641
0: inclusion score [2]

CCn1cc(C(=O)O)c(=O)c2ccc(C)nc21
-1.32% and 14.5%: inhibition ([9]; measured here: combination with cisplatin, at 5 µM)
2.7% and -23.8%: inhibition ([10]; measured here: combination with cisplatin at IC20, at 0.5 µM)
-1.78% and 8.77%: inhibition ([11]; measured here: combo with cisplatin at IC20, at 0.5 µM)
inactive: fluorescence ratio [7] 1.03 | outcome [3] | outcome [8] | inhibition ([9]; at 0.5 µM) -19% and -13.7% | inhibition ([10]; at 0.5 µM) -8.42% and -27% | inhibition ([11]; at 0.5 µM) -1.5% and -3.12% | log fold change Tl+ flux (F380Y) 0.0464 | log fold change Tl+ flux (F380Y/beta1) 0.00258 | log fold change Tl+ flux (F380Y/beta2Delta) 0.0152 | log fold change Tl+ flux (F380Y/beta4) 0.0252 | log fold change Tl+ flux [5] 0.0259 | log fold change Tl+ flux (R275C) -0.0165 | log fold change Tl+ flux (R275C/beta1) 0.0366 | log fold change Tl+ flux (R275C/beta2Delta) 0.000751 | log fold change Tl+ flux (R275C/beta4) 0.0726 | log fold change Tl+ flux (R275C/Slo1WT/beta2) -0.00423
-30.2% and 15.7%: inhibition ([9]; measured here: combination with cisplatin, at 0.5 µM)
-13.8% and -3.06%: inhibition ([10]; measured here: combination with BGB at IC20, at 0.5 µM)
active: fluorescence slope change [6] 59.8%
-0.571% and -10.6%: inhibition ([11]; measured here: combo with BGB at IC20, at 0.5 µM)
2: inclusion score [2]
-21.7% and -0.433%: inhibition ([9]; measured here: combination with BGB IC40, at 0.05 µM)

CC(C)(C)NCC(O)c1ccc(O)c(CO)c1 (stereo unspecified)
inactive: fluorescence ratio [7] 0.96 | outcome [3] | outcome [4] | outcome [8]
2: inclusion score [2]

CN/C(=C\[N+](=O)[O-])NCCSCc1ccc(CN(C)C)o1
2: inclusion score [2]
inactive: log fold change Tl+ flux (F380Y) -0.0669 | log fold change Tl+ flux (F380Y/beta1) -0.0094 | log fold change Tl+ flux (F380Y/beta2Delta) 0.0319 | log fold change Tl+ flux (F380Y/beta4) 0.0499 | log fold change Tl+ flux [5] -0.0244 | log fold change Tl+ flux (R275C) 0.017 | log fold change Tl+ flux (R275C/beta1) 0.0242 | log fold change Tl+ flux (R275C/beta2Delta) -0.00414 | log fold change Tl+ flux (R275C/beta4) -0.0213 | log fold change Tl+ flux (R275C/Slo1WT/beta2) -0.015
active: fluorescence slope change [6] 105% | fluorescence ratio [7] 0.103

CC12CCC(CC1)C(C)(C)O2
2: inclusion score [2]

COCCCOc1ccnc(CS(=O)c2nc3ccccc3[nH]2)c1C (stereo unspecified)
108% and 71%: viability [1]
inactive: parasite load remaining [1] 32% and 56.4% | fluorescence ratio [7] 0.94 | outcome [3] | outcome [4] | outcome [8]

COc1ccc2cc([C@H](C)C(=O)O)ccc2c1
2: inclusion score [2]
inactive: outcome [3] | outcome [4] | outcome [8] | log fold change Tl+ flux (F380Y) 0.000985 | log fold change Tl+ flux (F380Y/beta1) 0.0107 | log fold change Tl+ flux (F380Y/beta2Delta) 0.00769 | log fold change Tl+ flux (F380Y/beta4) -0.000569 | log fold change Tl+ flux [5] 0.0442 | log fold change Tl+ flux (R275C) -0.0405 | log fold change Tl+ flux (R275C/beta1) -0.0361 | log fold change Tl+ flux (R275C/beta2Delta) -0.0194 | log fold change Tl+ flux (R275C/beta4) -0.0294 | log fold change Tl+ flux (R275C/Slo1WT/beta2) 0.0377

O=C1CN(/N=C/c2ccc([N+](=O)[O-])o2)C(=O)N1
2: inclusion score [2]
active: fluorescence slope change [6] 98.9%
